# In PubChem BioAssay (NCATS):
# Records with an inconclusive call do not appear. Entries that show only a call come without a potency. Values without a mark were called inactive. Calls of active or inactive are those of the source. Calls follow the shape of the dose curve; as a rule, active = well fitted inhibition curve with a large enough effect; inconclusive = small, poorly fitted or top-dose-only effect; inactive = flat fitted curve, though single readings scatter.
# Test system: MKL-1
# Assay: qHTS assay to identify novel small-molecules to repurpose for Merkel cell carcinoma treatment (AID 1296009); also: nearly all actives have a fitted effect of over 60% in size
# Details: MCC and control cell lines, CellTiter-Glo viability, 72 h; series mostly up to 46 µM
# How it was run: (§1)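 Cells exposed to NPC (8-point) and MIPE (11-point) compound dilutions for 72 hr at 37 degree celsius; viability read by CellTiter-Glo luminescence, normalized to no-cell and DMSO in-plate controls.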
# Potency is read from the fitted curve at half-maximal effect.
SMILES,Potency,"activity change, negative = cytotoxicity"
N#C/C(=C1\SCC(c2ccccc2Cl)S1)n1ccnc1 (configuration not stated),inactive,
COc1ccc(C(=O)c2ccccc2O)c(O)c1,inactive,
CCC1NC(=O)c2cc(S(N)(=O)=O)c(Cl)cc2N1 (configuration not stated),inactive,
OC1C(O)C(O)C(O)C(O)C1O (configuration not stated),inactive,
OC(C#CCN1CCCC1)(c1ccccc1)c1ccccc1,inactive,
COc1ccc(C(=O)c2ccccc2)c(O)c1,inactive,
CCC(Cc1c(I)cc(I)c(N)c1I)C(=O)O (configuration not stated),inactive,
CN(Cc1ccc(C(C)(C)C)cc1)Cc1cccc2ccccc12,inactive,
COP(=O)(OC)OC(c1ccc(Cl)cc1)P(=O)(OC)OC (configuration not stated),inactive,
Nc1nc(N)c(-c2ccccc2)s1,inactive,
CO[C@]12C[C@@H](COC(=O)c3cncc(Br)c3)CN(C)[C@@H]1Cc1cn(C)c3cccc2c13,inactive,
O=C(NCCc1c[nH]c2ccccc12)c1cccnc1,inactive,
CCN[C@@H]1C[C@H](N)[C@@H](OC2OC(CN)=CCC2N)[C@H](O)[C@H]1O[C@H]1OC[C@](C)(O)[C@H](NC)[C@H]1O (some centres not stated),,9.5% [at 0.597 µM]
CCOC(=O)c1ccc(N)cc1,inactive,
CN(C)CCC[C@@]1(c2ccc(F)cc2)OCc2cc(C#N)ccc21,inactive,
CCCCCCCCCCCCCCCC(=O)O,inactive,
CCC1Nc2cc(Cl)c(S(N)(=O)=O)cc2S(=O)(=O)N1 (configuration not stated),inactive,
NC(N)=NN=C(/C=C/c1ccc([N+](=O)[O-])o1)/C=C/c1ccc([N+](=O)[O-])o1,376 nM (active),

SMILES,Potency,"activity change, negative = cytotoxicity"
CN1CCN(c2c(F)cc3c(=O)c(C(=O)O)cn4c3c2SCC4)CC1,inactive,
CNCCc1ccccn1,inactive,
CC(=O)NCCCCCC(=O)O,inactive,
CCCc1ncc(C[n+]2ccccc2C)c(N)n1,inactive,
CC(C)(C)CC(C)(C)c1ccc(O)c(-n2nc3ccccc3n2)c1,inactive,
CCN(CC)CCNC(=O)COc1ccc(OC)cc1,inactive,
COc1cc(C(=O)N2CCCCCCC2)cc(OC)c1OC,inactive,
CCOC(=O)C(C#N)=C(c1ccccc1)c1ccccc1,inactive,
Cc1cc(-c2ccccc2)nnc1NCCN1CCOCC1,inactive,
CC[N+](C)(CC)CCOC(=O)C(O)(c1ccccc1)C1CCCCC1 (configuration not stated),inactive,
C[C@@H](O)[C@H]1C(=O)N2C(C(=O)O)=C(S[C@@H]3CN[C@H](CNS(N)(=O)=O)C3)[C@H](C)[C@H]12,inactive,
CC(C)(C)NC[C@H](O)COc1nsnc1N1CCOCC1,inactive,
CC(=O)O[C@H]1C[C@@H]2CC[C@@H]3[C@H](CC[C@@]4(C)[C@H]3C[C@H]([N+]3(C)CCCCC3)[C@@H]4OC(C)=O)[C@@]2(C)C[C@@H]1N1CCCCC1,inactive,
CCCN(CCC)S(=O)(=O)c1ccc(C(=O)O)cc1,inactive,
CC(C)(C)NCC(O)COc1cccc2c1C[C@H](O)[C@H](O)C2 (some centres not stated),inactive,
NC(=O)C1(N2CCCCC2)CCN(CCCC(=O)c2ccc(F)cc2)CC1,inactive,
CC(=O)Nc1ncc([N+](=O)[O-])s1,inactive,
FC1(F)C(F)(F)C(F)(F)C2(F)C(F)(F)C(F)(F)C(F)(F)C(F)(F)C2(F)C1(F)F (configuration not stated),inactive,

# Test system: MKL-2
# Assay: as above
# Details: MCC and control cell lines, CellTiter-Glo viability, 72 h; series mostly up to 46 µM
# How it was run: as §1
SMILES,Potency,"activity change, negative = cytotoxicity"
N#C/C(=C1\SCC(c2ccccc2Cl)S1)n1ccnc1 (configuration not stated),inactive,
COc1ccc(C(=O)c2ccccc2O)c(O)c1,inactive,
CCC1NC(=O)c2cc(S(N)(=O)=O)c(Cl)cc2N1 (configuration not stated),inactive,
OC1C(O)C(O)C(O)C(O)C1O (configuration not stated),inactive,
OC(C#CCN1CCCC1)(c1ccccc1)c1ccccc1,inactive,
COc1ccc(C(=O)c2ccccc2)c(O)c1,inactive,
CCC(Cc1c(I)cc(I)c(N)c1I)C(=O)O (configuration not stated),inactive,
CN(Cc1ccc(C(C)(C)C)cc1)Cc1cccc2ccccc12,inactive,
COP(=O)(OC)OC(c1ccc(Cl)cc1)P(=O)(OC)OC (configuration not stated),inactive,
Nc1nc(N)c(-c2ccccc2)s1,inactive,
CO[C@]12C[C@@H](COC(=O)c3cncc(Br)c3)CN(C)[C@@H]1Cc1cn(C)c3cccc2c13,inactive,
O=C(NCCc1c[nH]c2ccccc12)c1cccnc1,inactive,
CCN[C@@H]1C[C@H](N)[C@@H](OC2OC(CN)=CCC2N)[C@H](O)[C@H]1O[C@H]1OC[C@](C)(O)[C@H](NC)[C@H]1O (some centres not stated),,2.5% [at 0.597 µM]
CCOC(=O)c1ccc(N)cc1,inactive,
CN(C)CCC[C@@]1(c2ccc(F)cc2)OCc2cc(C#N)ccc21,inactive,
CCCCCCCCCCCCCCCC(=O)O,inactive,
CCC1Nc2cc(Cl)c(S(N)(=O)=O)cc2S(=O)(=O)N1 (configuration not stated),inactive,
NC(N)=NN=C(/C=C/c1ccc([N+](=O)[O-])o1)/C=C/c1ccc([N+](=O)[O-])o1,237 nM (active),

SMILES,Potency,"activity change, negative = cytotoxicity"
CN1CCN(c2c(F)cc3c(=O)c(C(=O)O)cn4c3c2SCC4)CC1,inactive,
CNCCc1ccccn1,inactive,
CC(=O)NCCCCCC(=O)O,inactive,
CCCc1ncc(C[n+]2ccccc2C)c(N)n1,inactive,
CC(C)(C)CC(C)(C)c1ccc(O)c(-n2nc3ccccc3n2)c1,inactive,
CCN(CC)CCNC(=O)COc1ccc(OC)cc1,inactive,
COc1cc(C(=O)N2CCCCCCC2)cc(OC)c1OC,inactive,
CCOC(=O)C(C#N)=C(c1ccccc1)c1ccccc1,inactive,
Cc1cc(-c2ccccc2)nnc1NCCN1CCOCC1,inactive,
CC[N+](C)(CC)CCOC(=O)C(O)(c1ccccc1)C1CCCCC1 (configuration not stated),inactive,
C[C@@H](O)[C@H]1C(=O)N2C(C(=O)O)=C(S[C@@H]3CN[C@H](CNS(N)(=O)=O)C3)[C@H](C)[C@H]12,inactive,
CC(C)(C)NC[C@H](O)COc1nsnc1N1CCOCC1,inactive,
CC(=O)O[C@H]1C[C@@H]2CC[C@@H]3[C@H](CC[C@@]4(C)[C@H]3C[C@H]([N+]3(C)CCCCC3)[C@@H]4OC(C)=O)[C@@]2(C)C[C@@H]1N1CCCCC1,inactive,
CCCN(CCC)S(=O)(=O)c1ccc(C(=O)O)cc1,inactive,
CC(C)(C)NCC(O)COc1cccc2c1C[C@H](O)[C@H](O)C2 (some centres not stated),inactive,
NC(=O)C1(N2CCCCC2)CCN(CCCC(=O)c2ccc(F)cc2)CC1,inactive,
CC(=O)Nc1ncc([N+](=O)[O-])s1,inactive,
FC1(F)C(F)(F)C(F)(F)C2(F)C(F)(F)C(F)(F)C(F)(F)C(F)(F)C2(F)C1(F)F (configuration not stated),inactive,
